# Test results from PubChem BioAssay.
# Activity calls are given as the source filed them.
# Legend:
# [1] = test system: PRMT1 (protein arginine N-methyltransferase 1); assay: PRMT1 binders on small-molecule microarrays, primary screen, biochemical, small-molecule microarray, 635 nm fluorescence (AID 1088); conditions: small-molecule microarray binding, higher = more signal;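 also: binding of Prmt1 protein to compounds spotted on small-molecule microarray slides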
# [2] = yeast growth modulation, basal conditions, primary screen, YJM789 clinical isolate, OD600, 24 h (AID 1089);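 also: growth of clinical yeast isolate S. cerevisiae YJM 789 seeded 1000 cells per well; test concentration not given here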; conditions: S. cerevisiae YJM789 growth, higher = more signal, called active from +8 up or from −8 down
# [3] = fission yeast growth modulation, primary screen, strain 972, OD600, 24 h, no modulator (AID 1090);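 also: basal condition with compound alone and no growth modifier present; test concentration not given here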; conditions: S. pombe 972 growth, higher = more signal, called active from +8 up or from −8 down
# [4] = S. cerevisiae growth modulation with rapamycin, primary screen, strain BY4716, OD600, 96 h (AID 1091); conditions: higher = more signal, called active from +8 up or from −8 down; also: test concentration not given here
# [5] = molecular target: Torsin-1A-interacting protein 2 (Homo sapiens) (UniProt Q8NFQ8); assay: LULL1 binders on small-molecule microarray, primary screen, cell lysate, human LULL1 lysate, 635/667 nm fluorescence (AID 1092); conditions: hLULL1 lysate binding, 635 nm fluorescence, higher = more signal;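 also: probe is lysate of COS7 cells overexpressing human LULL1; score merges per-feature 667 nm fluorescence with signal-to-noise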
# Torsin-1A-interacting protein 2 (Homo sapiens), sequence (Q8NFQ8 whole entry, looked up): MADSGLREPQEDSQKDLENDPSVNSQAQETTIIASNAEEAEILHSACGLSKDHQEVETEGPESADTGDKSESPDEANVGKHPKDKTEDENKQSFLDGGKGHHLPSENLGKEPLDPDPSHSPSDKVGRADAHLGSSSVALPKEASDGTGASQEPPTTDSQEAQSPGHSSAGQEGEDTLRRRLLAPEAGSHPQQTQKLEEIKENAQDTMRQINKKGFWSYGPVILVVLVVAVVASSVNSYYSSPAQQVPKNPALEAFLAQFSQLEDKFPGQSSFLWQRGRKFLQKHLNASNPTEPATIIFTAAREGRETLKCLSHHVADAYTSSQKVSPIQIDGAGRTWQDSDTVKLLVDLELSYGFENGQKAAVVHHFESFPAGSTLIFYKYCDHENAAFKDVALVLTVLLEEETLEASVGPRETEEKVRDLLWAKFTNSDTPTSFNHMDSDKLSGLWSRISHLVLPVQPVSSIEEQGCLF
# [6] = E. coli growth modulation, two-sided OD650, primary screen, E. coli filamentation project, strain DRC41, 24 h (AID 1093); conditions: OD650, 24 h, higher = more signal, called active from +8 up or from −8 down;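 also: MC1000 strain lacking acrAB efflux and sulA so SOS filamentation is blocked; test concentration not given here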
# [7] = small-molecule microarray binders of probe aLefty2, primary screen, biochemical, biotinylated probe, 635/667 nm fluorescence (AID 1094); conditions: higher = more signal;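 also: score merges spot fluorescence near 667 nm with spot signal-to-noise ratio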
# [8] = test system: Noggin (protein binding on small-molecule microarray); assay: Noggin binders on small-molecule microarray, primary screen, biochemical, 635/667 nm fluorescence (AID 1095); conditions: 635 nm fluorescence, higher = more signal;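 also: score merges 667 nm feature fluorescence with signal to noise over triplicate slides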
# [9] = molecular target: Neurogenic locus notch homolog protein 3 (Homo sapiens) (UniProt Q9UM47); assay: NOTCH3 binders on small-molecule microarray, primary screen, biochemical, 635/667 nm fluorescence (AID 1096); conditions: NOTCH3 binding, 635 nm fluorescence, higher = more signal
# Neurogenic locus notch homolog protein 3 (Homo sapiens), sequence (Q9UM47 whole entry, looked up): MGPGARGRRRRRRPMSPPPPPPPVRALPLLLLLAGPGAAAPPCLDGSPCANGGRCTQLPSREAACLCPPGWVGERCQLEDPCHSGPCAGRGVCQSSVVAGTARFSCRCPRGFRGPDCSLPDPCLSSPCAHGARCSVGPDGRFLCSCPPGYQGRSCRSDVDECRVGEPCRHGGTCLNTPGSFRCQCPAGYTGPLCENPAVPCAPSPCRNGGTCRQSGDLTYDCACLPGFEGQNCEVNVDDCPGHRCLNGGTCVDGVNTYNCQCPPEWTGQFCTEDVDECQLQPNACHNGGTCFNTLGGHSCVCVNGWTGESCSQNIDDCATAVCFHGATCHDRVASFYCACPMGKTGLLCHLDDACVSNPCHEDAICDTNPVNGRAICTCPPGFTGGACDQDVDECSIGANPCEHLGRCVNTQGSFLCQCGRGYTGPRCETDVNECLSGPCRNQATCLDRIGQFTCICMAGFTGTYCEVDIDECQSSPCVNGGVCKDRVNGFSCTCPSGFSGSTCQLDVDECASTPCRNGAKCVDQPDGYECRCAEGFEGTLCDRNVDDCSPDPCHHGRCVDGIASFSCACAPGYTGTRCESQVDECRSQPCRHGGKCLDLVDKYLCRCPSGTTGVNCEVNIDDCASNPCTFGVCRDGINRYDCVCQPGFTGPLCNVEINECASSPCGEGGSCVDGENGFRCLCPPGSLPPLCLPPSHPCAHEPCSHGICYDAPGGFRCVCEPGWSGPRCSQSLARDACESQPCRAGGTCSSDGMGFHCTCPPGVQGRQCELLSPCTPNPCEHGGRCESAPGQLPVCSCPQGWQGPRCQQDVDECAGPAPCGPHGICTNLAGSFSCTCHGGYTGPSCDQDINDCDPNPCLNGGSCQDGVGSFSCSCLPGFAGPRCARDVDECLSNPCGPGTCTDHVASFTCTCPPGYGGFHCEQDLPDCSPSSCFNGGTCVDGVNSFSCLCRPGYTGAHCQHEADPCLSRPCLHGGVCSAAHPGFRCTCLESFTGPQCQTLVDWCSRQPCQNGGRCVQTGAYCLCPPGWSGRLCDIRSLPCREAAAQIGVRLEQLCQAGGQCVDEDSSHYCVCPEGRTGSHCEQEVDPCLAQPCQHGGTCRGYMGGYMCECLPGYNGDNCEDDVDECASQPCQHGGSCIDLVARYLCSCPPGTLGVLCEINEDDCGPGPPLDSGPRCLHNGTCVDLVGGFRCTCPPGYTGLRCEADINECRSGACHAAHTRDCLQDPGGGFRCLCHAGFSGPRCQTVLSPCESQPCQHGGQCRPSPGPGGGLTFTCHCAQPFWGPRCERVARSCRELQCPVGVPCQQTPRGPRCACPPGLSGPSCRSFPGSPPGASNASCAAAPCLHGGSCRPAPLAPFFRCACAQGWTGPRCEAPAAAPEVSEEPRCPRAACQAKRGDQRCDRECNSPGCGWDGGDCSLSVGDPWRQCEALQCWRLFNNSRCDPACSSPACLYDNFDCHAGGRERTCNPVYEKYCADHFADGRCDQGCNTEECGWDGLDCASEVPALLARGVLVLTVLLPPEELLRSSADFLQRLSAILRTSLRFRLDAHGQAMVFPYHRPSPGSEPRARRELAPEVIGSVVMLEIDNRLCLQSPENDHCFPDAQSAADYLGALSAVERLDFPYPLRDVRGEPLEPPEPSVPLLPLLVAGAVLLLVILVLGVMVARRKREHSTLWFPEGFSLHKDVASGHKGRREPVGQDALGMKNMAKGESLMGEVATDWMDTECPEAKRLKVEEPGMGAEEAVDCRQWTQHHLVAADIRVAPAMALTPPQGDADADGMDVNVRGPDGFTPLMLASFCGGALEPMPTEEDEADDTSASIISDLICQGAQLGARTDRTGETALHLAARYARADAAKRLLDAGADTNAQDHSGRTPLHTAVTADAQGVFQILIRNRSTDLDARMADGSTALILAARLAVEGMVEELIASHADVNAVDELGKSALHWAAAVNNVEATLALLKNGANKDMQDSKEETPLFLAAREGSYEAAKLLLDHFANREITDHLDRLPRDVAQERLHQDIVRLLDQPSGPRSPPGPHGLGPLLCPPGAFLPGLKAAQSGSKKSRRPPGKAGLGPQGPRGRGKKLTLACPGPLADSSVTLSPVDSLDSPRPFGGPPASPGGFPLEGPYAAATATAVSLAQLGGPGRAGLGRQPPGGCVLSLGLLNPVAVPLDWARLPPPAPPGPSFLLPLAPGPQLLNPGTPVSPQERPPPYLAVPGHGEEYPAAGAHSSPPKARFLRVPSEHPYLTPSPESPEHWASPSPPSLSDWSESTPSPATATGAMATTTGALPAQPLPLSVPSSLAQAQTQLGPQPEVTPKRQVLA
# [10] = small-molecule microarray binders of probe aEGFR, primary screen, biochemical, biotinylated probe, 635/667 nm fluorescence (AID 1097); conditions: higher = more signal;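 also: probe is a biotinylated anti-EGFR antibody binding compounds printed on slides; score combines fluorescence near 667 nm and signal to noise of each spot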
SMILES,composite z-score [1],z-score [2],z-score [3],z-score [4],composite z-score [5],z-score [6],composite z-score [7],composite z-score [8],composite z-score [9],composite z-score [10]
C=CCNC(=O)[C@@H]1[C@H]2C(=O)O[C@H](c3ccccc3)[C@H](c3ccccc3)N2[C@H](c2ccc(O)cc2)[C@@]12C(=O)N(C(=O)OCCOC)c1ccccc12,1.53,0.655 (inactive),0.625 (inactive),2.8 (inactive),3.25,1.11 (inactive),-0.0458,0.559,0.509,-0.14
C[N+](C)(C)CCCCCCNC(=O)[C@H]1C[C@H]2C(=O)N3CCC[C@H]3C(=O)N2[C@H]1c1ccc(O)cc1,1.54,-0.842 (inactive),-0.153 (inactive),-0.185 (inactive),2.96,0.89 (inactive),0.0087,0.785,0.6,-0.36
COc1ccc(C(O)C2C=CC3C(=O)N(C)C(=O)C3N2Nc2ccccc2)cc1OCc1ccccc1 (stereo not given),1.49,-4.02 (inactive),1.11 (inactive),0.317 (inactive),3.41,-1.2 (inactive),0.287,0.102,0.742,0.0099
COCCOC(=O)N1C(=O)[C@@]2(c3ccccc31)[C@H](C(=O)NC[C@H](O)c1ccccc1)[C@H]1C(=O)O[C@H](c3ccccc3)[C@H](c3ccccc3)N1[C@@H]2c1ccc(OCCO)cc1,1.54,1.98 (inactive),1.64 (inactive),6.18 (inactive),2.85,1.77 (inactive),-0.066,1.81,1.04,-0.023
COCCOC(=O)N1C(=O)[C@@]2(c3cc(C#CCNC(N)=O)ccc31)[C@H](C(=O)N1CCc3cc(OC)c(OC)cc3C1)[C@H]1C(=O)O[C@H](c3ccccc3)[C@H](c3ccccc3)N1[C@@H]2c1ccc(OCCO)cc1,1.08,0.854 (inactive),0.575 (inactive),4.41 (inactive),0.277,0.692 (inactive),-0.0163,1.3,1.13,-0.0734
COC(=O)[C@@]1(Cc2ccc(OC)cc2)[C@H]2c3cc(C(=O)N4CCCC4)n(CCc4c[nH]c5cc(F)ccc45)c3C[C@H]2CN1C(=O)c1ccccc1,1.09,0.548 (inactive),1.2 (inactive),1.75 (inactive),3.54,0.332 (inactive),0.776,0.103,1.08,0.103
COc1ccccc1CN1C(=O)c2ccccc2[C@@H](C(=O)NCCN2CCOCC2)[C@@H]1c1ccc(CO)cc1,0.663,-0.884 (inactive),0.067 (inactive),-0.805 (inactive),3.32,0.339 (inactive),-0.0948,0.025,0.209,-0.156
C[C@H]1NC(=O)[C@H](Cc2ccccc2)NC(=O)[C@@]23C(=O)N[C@@H](Cc4ccccc4)C2[C@H](C)[C@@]2(C)O[C@H]2C3/C=C/C/C=C\CNC1=O (stereo not given in full),-0.839,0.967 (inactive),0.266 (inactive),0.865 (inactive),-1.32,1 (inactive),-0.0724,-0.389,-0.795,-0.183
CN(C)CCCNC(=O)[C@@]1(Cc2ccccc2I)c2ccccc2C(=O)N(Cc2ccccc2C(F)(F)F)[C@H]1c1ccc(CO)cc1,1.05,-0.0554 (inactive),-19.8 (active),-2.58 (inactive),3.45,-0.971 (inactive),-0.16,-1.16,-0.848,-0.295
Cc1c(NC(=O)CC#N)c(=O)n(-c2ccccc2)n1C,0.175,-1.36 (inactive),-0.263 (inactive),-0.722 (inactive),1.16,-0.325 (inactive),-0.225,0.407,0.66,-0.0856
C[C@]1(C(=O)NCc2ccccc2)c2ccccc2C(=O)N(Cc2cc(F)cc(C(F)(F)F)c2)[C@H]1c1ccc(CO)cc1,0.113,0.328 (inactive),-0.325 (inactive),-0.0212 (inactive),2.68,0.808 (inactive),-0.0508,-1.67,-1.37,-0.253
COC(=O)[C@@]1(Cc2ccc(F)cc2)[C@H]2c3cc(C(=O)N(C)C)n(CCc4ccccn4)c3C[C@H]2CN1C(=O)c1ccccc1,1.16,2.9 (inactive),0.423 (inactive),-0.616 (inactive),3.94,0.196 (inactive),-0.0278,0.259,0.861,0.709
COc1ccc([Si](C)(C)[C@@H]2[C@@H](CC(=O)N(CCO)Cc3ccccc3)O[C@]3(C(=O)N(C)c4ccccc43)[C@H]2C)cc1,1.54,-0.943 (inactive),0.14 (inactive),0.451 (inactive),1.81,-0.0145 (inactive),0.512,1.21,0.963,0.238
NCCCCCNC(=O)[C@H]1C[C@H]2C(=O)NCC(=O)N2[C@H]1c1cccc(OCCO)c1,1.31,-0.155 (inactive),-1.02 (inactive),-0.189 (inactive),2.34,0.946 (inactive),-0.0766,1.33,0.6,0.0311
COCCOC(=O)N1C(=O)[C@@]2(c3cc(C#CCCO)ccc31)[C@H](C(=O)NC[C@H](O)c1ccccc1)[C@H]1C(=O)O[C@H](c3ccccc3)[C@H](c3ccccc3)N1[C@@H]2c1ccc(O)cc1,0.66,1.22 (inactive),0.572 (inactive),1.68 (inactive),2.35,0.856 (inactive),-0.0862,1.7,0.459,-0.137
CC(C)(C)N1CC=CC23O[C@@H]4/C=C\CCCOC(=O)C4[C@H]2C(=O)N(CCO)[C@@H]3C1=O (stereo not given in full),-0.344,0.478 (inactive),0.224 (inactive),-0.1 (inactive),1.94,1.54 (inactive),-0.241,-0.551,-0.871,-0.272
CN(C)C(=O)[C@@]1(CCC(=O)OC(C)(C)C)N=C(c2ccc(OCCCO)cc2)O[C@H]1c1ccccc1,1.41,-0.365 (inactive),-0.0946 (inactive),-0.213 (inactive),3.55,-0.444 (inactive),0.346,0.94,0.0453,0.0197
O=C1O[C@@H](c2ccccc2)[C@@H](c2ccccc2)N2[C@@H](c3ccccc3OCCO)[C@]3(C(=O)Nc4ccc(C#CC5(O)CCCCCC5)cc43)[C@@H](C(=O)Nc3nc4ccccc4s3)[C@H]12,1.56,1.39 (inactive),1.96 (inactive),3.42 (inactive),2.19,0.0499 (inactive),0.01,1.33,1.06,1.01
COc1ccc(C(=O)Nc2cccc(CN3C(=O)[C@]4(O[C@H](CC(=O)N5CCC[C@H]5CO)[C@@H]([Si](C)(C)c5ccc(OC)cc5)[C@@H]4C)c4ccccc43)c2)cc1,1.38,-0.979 (inactive),-0.22 (inactive),-0.378 (inactive),2.34,0.44 (inactive),-0.181,0.467,0.869,-0.157
COCCCNC(=O)[C@@]1(C)c2ccccc2C(=O)N(Cc2cc(C(F)(F)F)cc(C(F)(F)F)c2)[C@H]1c1ccc(CO)cc1,1.55,-0.122 (inactive),0.585 (inactive),-0.777 (inactive),3.01,0.666 (inactive),-0.166,-1.08,-0.134,-0.26
NCCCCCCNC(=O)[C@H]1C[C@H]2C(=O)NCC(=O)N2[C@H]1c1cccc(OCCO)c1,1.58,0.23 (inactive),-1.12 (inactive),-0.442 (inactive),1.59,1.1 (inactive),0.0537,1.5,1.15,-0.034
Cc1cc(C)c(C(O)C2C=CC3C(=O)N(c4ccccc4)C(=O)C3N2Nc2ccc(C#N)cc2)c(C)c1 (stereo not given),1.12,0.674 (inactive),0.788 (inactive),2.16 (inactive),3.52,0.111 (inactive),0.512,-0.0482,1.05,0.0905
COCCOC(=O)N1C(=O)[C@@]2(c3cc(C#CCNC(N)=O)ccc31)[C@H](c1ccc(O)cc1)N1[C@H](c3ccccc3)[C@H](c3ccccc3)OC(=O)[C@H]1[C@@H]2C(=O)NC[C@H](O)c1ccccc1,1.55,0.71 (inactive),1.2 (inactive),0.611 (inactive),1.62,-0.675 (inactive),0.434,0.664,1.06,0.0586
COCCOC(=O)N1C(=O)[C@@]2(c3cc(C#CCCO)ccc31)[C@H](c1ccccc1OCCO)N1[C@H](c3ccccc3)[C@H](c3ccccc3)OC(=O)[C@H]1[C@@H]2C(=O)N1CCN(c2ncccn2)CC1,1.54,1.24 (inactive),1.08 (inactive),3.94 (inactive),2.32,-0.27 (inactive),0.571,0.725,1.03,0.339
Cc1ccc(S[C@]2(C(=O)NC3CC3)CC(=O)N(C3CCCCC3)[C@@H]2c2ccc(CO)cc2I)cc1,1.53,0.0615 (inactive),0.532 (inactive),1.38 (inactive),2.6,1.26 (inactive),-0.138,0.659,1.06,-0.0703
CCOC(=O)C[C@H]1[C@H](OC(=O)c2ccc(-c3ccccc3)cc2)[C@@H](NC(=O)Cc2ccc(OC)cc2)c2cc(OCCCO)ccc2N1C(=O)c1ccc2ccccc2n1,0.532,-0.914 (inactive),0.56 (inactive),0.0126 (inactive),1.73,-0.733 (inactive),-0.0561,0.587,0.317,0.223
COc1ccc([Si](C)(C)[C@@H]2[C@@H](CC(=O)N3CCC[C@H]3CO)O[C@]3(C(=O)N(C)c4c(Br)cc(C)cc43)[C@H]2C)cc1,1.32,-1.69 (inactive),-0.328 (inactive),-0.827 (inactive),2.52,-0.861 (inactive),-0.0657,0.804,0.93,-0.0831
COC(=O)[C@@]1(Cc2ccccc2N=[N+]=[N-])COC(c2ccc(OCCCO)cc2)=N1,1.24,-1.33 (inactive),-11 (active),-1.99 (inactive),2.08,-0.574 (inactive),0.137,-0.353,0.0418,-0.0762
